Results filed as inconclusive are left out. Entries that show only a call come without a potency. Calls of active or inactive are those of the source. Calls come from the whole dose curve; as a rule, active = well fitted cell-killing curve with a large enough effect; inconclusive = small, poorly fitted or top-dose-only effect, or effect the other way; inactive = no such curve, though single readings can be large or run the other way.
Potency is the fitted concentration of half-maximal effect.

This experiment concerns Hek293T. Description: Confirmatory qHTS for gynecologic anti-cancer compounds from libraries of approved drugs and bioactive compounds. Note: nearly all actives have a fitted effect of over 55% in size. The conditions noted are these: gynecologic cancer cell panel viability, ATPlite luminescence, 48 h; series mostly up to 57.6 µM. An outline of the steps:
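1,000 cells/well; 16 h pre-incubation 37 C, 5% CO2; pin-transferred cpd in DMSO, 11 conc (1:3), 57.5 uM–0.977 nM; 48 h; ATPlite, 15 min RT; luminescence → IC50.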
For orientation: qHTS replaces the single test concentration by a dilution series.
Consider `CC(C)Oc1ccc(C(=O)NC(CNC(=O)CN(C)C)Cc2ccc(-c3cn4cccc(C(C)O)c4n3)cc2)cc1Cl` (stereo unspecified), for which the Potency result was “inactive”.

Take `Nc1ccccc1NC(=O)c1ccc(CNC(=O)OCc2cccnc2)cc1`: the Potency entry is “inactive”.

On to `Cc1nc(Nc2n[nH]c3c2CN(C(=O)NC(CN(C)C)c2ccccc2)C3(C)C)c2sccc2n1` (stereo unspecified), for which the Potency is 9.68 µM (active).

Turning to `Cc1cc(Nc2nc(N[C@@H](C)c3ccc(F)cc3)c(C#N)cc2F)n[nH]1`, the Potency result is “inactive”.

With `Cc1ccn(-c2ccc(-c3ncco3)cc2)c(=O)c1-c1ccc2nc(N)ncc2c1`, the Potency entry is “inactive”.

Turning to `COc1ccc2c(c1)c(CC(=O)O)c(C)n2C(=O)c1ccc(Cl)cc1`, the Potency entry is “inactive”.

On to `CC(C)c1nn(-c2c(Cl)cccc2Cl)c2nc(Cc3ccc(OCCO)cc3)[nH]c(=O)c12`, for which the Potency was 0.0306 µM (active).

Turning to `O=c1c(-c2ccc(O)cc2)coc2cc(O)cc(O)c12`, the Potency entry is “inactive”.

In the case of `Cc1cc(C2CCCCC2)n(O)c(=O)c1`, the Potency is 11.1 µM (active).

With `CCN(CC)CCNC(=O)c1c(C)[nH]c(/C=C2\C(=O)Nc3ccc(F)cc32)c1C`, the Potency was 31.6 µM (active).

`NC(=O)Nc1cc(-c2cccc(F)c2)sc1C(=O)NC1CCCNC1` (stereo unspecified): the Potency is 0.273 µM (active).

Regarding `CCc1cccc(CC)c1NC(=O)N1Cc2[nH]nc(NC(=O)c3ccc(N4CCN(C)CC4)cc3)c2C1`, the Potency result is “inactive”.

Turning to `CC(=O)c1cnc2ccc(-c3cc(Cl)c(O)c(Cl)c3)nc2c1NC1CCC(CN(C)C)CC1` (stereo unspecified), the Potency was 0.0352 µM (active).

As for `CCN[C@H]1C[C@H](C)S(=O)(=O)c2sc(S(N)(=O)=O)cc21`, the Potency result was “inactive”.

On to `CC(C)C[C@H](NC(=O)[C@@H](NC(=O)c1cccc(-c2ccccc2)n1)[C@@H](C)O)B(O)O`, for which the Potency is 0.193 µM (active).

Take `CN(C)CC/C=C1\c2ccccc2COc2ccccc21`: the Potency entry is “inactive”.

On to `Cc1ccc(-n2[nH]c(C)c(N=Nc3cccc(-c4cccc(C(=O)O)c4)c3O)c2=O)cc1C`, for which the Potency entry was “inactive”.

As for `COc1cc(N2CCC(N3CCN(C)CC3)CC2)ccc1Nc1ncc(Cl)c(Nc2ccccc2S(=O)(=O)C(C)C)n1`, the Potency is 21.7 µM (active).

In the case of `CC(C)(C)C(=O)OCOP(=O)(COCCn1cnc2c(N)ncnc21)OCOC(=O)C(C)(C)C`, the Potency is 3.43 µM (active).

Turning to `NC(=O)c1ccc2nc(-c3ccc(Oc4ccc(Cl)cc4)cc3)[nH]c2c1`, the Potency is 0.0217 µM (active).

Take `O=C(O)c1ccc(Nc2ncc3c(n2)-c2ccc(Cl)cc2C(c2c(F)cccc2F)=NC3)cc1`: the Potency entry is “inactive”.

Consider `Cn1c(=O)c(-c2c(Cl)cccc2Cl)cc2cnc(Nc3cccc(C(=O)O)c3)nc21`, for which the Potency result was “inactive”.

In the case of `Cc1c(C)n(Cc2ccc(-c3ccccc3C(=O)O)cc2)c2ccc(C(=O)N[C@@H](C)c3ccc([N+](=O)[O-])cc3)cc12`, the Potency entry was “inactive”.

Consider `CC(C)Nc1cc(-c2c[nH]c(C(=O)N[C@H](CO)c3cccc(Cl)c3)c2)c(Cl)cn1`, for which the Potency result is “inactive”.

Take `CCCCc1nc2cc(/C=C/C(=O)NO)ccc2n1CCN(CC)CC`: the Potency is 1.72 µM (active).

For the compound `CC(Oc1cc(-n2cnc3ccc(CN4CCN(C)CC4)cc32)sc1C(N)=O)c1ccccc1C(F)(F)F` (stereo unspecified), the Potency is 24.3 µM (active).

For `CCC1C(=O)N(C)c2cnc(Nc3ccc(C(=O)NC4CCC(N5CCN(CC6CC6)CC5)CC4)cc3OC)nc2N1C(C)C` (stereo unspecified), the Potency is 0.0611 µM (active).

Turning to `NC(=O)c1cnc(-c2ccc(C3(N)CCC3)cc2)c(-c2ccccc2)c1`, the Potency is 21.7 µM (active).

Take `COc1cc(Nc2ncc(F)c(Nc3ccc4c(n3)N(COP(=O)(O)O)C(=O)C(C)(C)O4)n2)cc(OC)c1OC`: the Potency entry was “inactive”.

For the compound `CC(C)C[C@H](NC(=O)[C@H](Cc1ccccc1)NC(=O)c1cnccn1)B(O)O`, the Potency is 0.0306 µM (active).

Turning to `Cc1ccc(C(=O)N(CCCN)C(c2nc3cc(Cl)ccc3c(=O)n2Cc2ccccc2)C(C)C)cc1` (stereo unspecified), the Potency was 0.0061 µM (active).

As for `CN1CCN(c2cccc(Nc3nc4c(-c5ccc(S(C)(=O)=O)cc5)cccn4n3)c2)CC1`, the Potency result was “inactive”.

Regarding `COCCOc1nc(-c2ccc(Cl)c(Cl)c2)n(-c2ccc(NC(=O)CCl)cc2)n1`, the Potency was 12.2 µM (active).

As for `Cc1cc(Nc2nc(N[C@@H](C)c3ncc(F)cn3)ncc2Cl)n[nH]1`, the Potency result was “inactive”.

For `CN1C2CCC1CC(OC(=O)[C@H](CO)c1ccccc1)C2` (stereo partly specified), the Potency result was “inactive”.

Regarding `Cc1csc(NC(=O)c2sc3nc4c(c(C(F)(F)F)c3c2N)CCC4)n1`, the Potency was 0.769 µM (active).
